This is one part of a sample in which hits are shown more often than they occur.
HT1080-NT tox: kills 2HG-producing HT-1080-NT fibrosarcoma cells | Potency, µM (titrated, usually from 46.1 µM), without a hit: at the top dose activity, negative = less viability, hits mostly cytotoxic | HT-1080-NT fibrosarcoma viability, CellTiter-Glo ATP luminescence, 48 h | 360,000 compounds, 1.6% hits;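 further: NT is the 2HG producing partner of a matched IDH1 knockdown line; potency means the concentration at half of the fitted maximal effect; 0% = DMSO-treated cells and -100% = media-only wells without cells; nearly all actives have a fitted effect of over 55% in size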
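HT-1080-NT fibrosarcoma cells (2HG-overproducing), 750 cells/well in RPMI with 5% FBS, dosed after 2 h and incubated 48 h at 37C. CellTiter-Glo luminescence normalized to DMSO and no-cell wells; concentration-response curves fitted and classed.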
IL-1B inflam inh: blocks inflammasome-driven IL-1 beta release; activity change, % at 57.5 µM; THP-1 LPS/ATP IL-1B secretion, AlphaLISA, 16 h; hits give low values; 360,000 compounds, 4.7% hits; in the data active means activity change below about -50%; inconclusive means mostly about -30% to -49%
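Secreted IL-1B measured by AlphaLISA bead assay after 16 h compound exposure of THP-1 cells; compounds (final up to 57.5 uM) added 1 h before LPS (250 ng/mL) and ATP (1.25 mM) stimulation; lower signal means less secretion.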
TDP1 cell CPT: growth inhibition of DT40 Tdp1-/-;hTDP1 cells with camptothecin (screen for TDP1 inhibitors); chicken DT40 Tdp1-/-;hTDP1 cells + 20 nM CPT, ATP luminescence, 48 h; Potency, µM (series often up to 46.2 µM), without a hit: at the highest dose activity change, negative = growth inhibition, most hits filed as inhibitors; 420,000 compounds, 12% hits; AID 686979; further: potency means the concentration at half of the fitted maximal effect; nearly all actives have a fitted effect of over 55% in size
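Chicken DT40 Tdp1-/- cells complemented with human TDP1, 400 cells/well, exposed to compounds plus 20 nM camptothecin for at least 48 h at 37 C; viability read as ATP content by CellTiter-Glo luminescence.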
HT1080 IDH1KD tx: HT-1080 IDH1 knockdown cell toxicity (counter line). Potency, µM (series often up to 46.1 µM), without a hit: at the top dose activity, negative = toxicity, usual class: cytotoxic. 360,000 compounds, 2% hits. HT-1080 IDH1 knockdown viability, ATP luminescence, 48 h. AID 686971;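 further: potency means the concentration at half of the fitted maximal effect; 0% = DMSO wells and -100% = cell-free medium wells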
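Viability of IDH1-knockdown HT-1080 fibrosarcoma cells was assessed by CellTiter-Glo after 48 h at 37 °C with titrated compound; concentration-effect curves were classified by fit quality and response size.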
TDP1 cell noCPT: qHTS for Inhibitors of human tyrosyl-DNA phosphodiesterase 1 (TDP1): qHTS in cells in absence of CPT; Potency, µM (series often up to 46.2 µM), inactives show at the highest dose activity change, negative = growth inhibition, hits mostly inhibitors; DT40 Tdp1-/- hTDP1 cells, no CPT, ATP luminescence, 48 h; 420,000 compounds, 15% hits; further: potency means the concentration at half of the fitted maximal effect; nearly all actives have a fitted effect of over 55% in size
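Seeded 400 DT40-hTDP1 cells/well (vehicle DMSO, no 20 nM CPT); pinned compounds; ≥48 hr at 37 °C; CellTiter-Glo luminescence as viability measure.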
12-LOX inh: blocks human arachidonate 12S-lipoxygenase; purified 12hLO, xylenol orange hydroperoxide absorbance; Potency, µM (doses to about 108 µM), for inactives: top-dose activity change, negative = inhibition, most hits filed as inhibitors; 580,000 compounds, 1.1% hits; further: potency means the concentration at half of the fitted maximal effect
Target sequence (P18054 whole entry, looked up): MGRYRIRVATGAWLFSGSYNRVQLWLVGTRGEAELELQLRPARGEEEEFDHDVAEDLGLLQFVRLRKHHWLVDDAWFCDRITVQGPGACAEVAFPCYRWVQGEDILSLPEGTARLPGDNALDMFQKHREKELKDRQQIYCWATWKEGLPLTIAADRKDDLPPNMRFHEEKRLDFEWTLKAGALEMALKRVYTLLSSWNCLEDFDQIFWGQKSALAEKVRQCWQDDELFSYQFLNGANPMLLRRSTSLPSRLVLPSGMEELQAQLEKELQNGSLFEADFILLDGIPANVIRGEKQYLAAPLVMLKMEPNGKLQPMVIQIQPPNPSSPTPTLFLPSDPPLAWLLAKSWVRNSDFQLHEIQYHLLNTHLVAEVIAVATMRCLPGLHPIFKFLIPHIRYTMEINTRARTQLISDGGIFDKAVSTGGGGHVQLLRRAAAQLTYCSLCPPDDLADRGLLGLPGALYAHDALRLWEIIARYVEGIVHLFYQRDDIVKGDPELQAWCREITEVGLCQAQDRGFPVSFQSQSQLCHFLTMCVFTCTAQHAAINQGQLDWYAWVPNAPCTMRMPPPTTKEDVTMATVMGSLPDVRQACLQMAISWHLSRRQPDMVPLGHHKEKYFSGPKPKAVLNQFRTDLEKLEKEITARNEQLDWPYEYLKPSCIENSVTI
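Purified human 12hLO at 150 nM in 25 mM Hepes, 0.01% Triton X-100, pH 7.0, preincubated 15 min at room temperature with compound. Reaction started with 40 uM arachidonic acid, 30 min at room temperature. Hydroperoxide measured by Fe-xylenol orange, 573/405 nm absorbance ratio.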
* = called active by the depositor; ? = inconclusive; · = no result given; [ ] = another dose, or the depositor's remark. Unless noted, the call rests on the fitted dose curve; in most records, active means well fitted curve in the direction sought with a large enough effect; inconclusive means small, poorly fitted or top-dose-only effect, or another doubt; inactive means no such curve, though single readings can be large; an effect the other way counts as inactive or inconclusive. Unless noted, on the % scale 0 is the no-effect control and ±100 the full control effect.

SMILES | HT1080-NT tox | IL-1B inflam inh | TDP1 cell CPT | HT1080 IDH1KD tx | TDP1 cell noCPT | 12-LOX inh
CCOc1ccc(/C=N/NC(=S)Nc2c(C)cccc2C)cc1 | -24.2% | -24.1 | 20.6µM* | -29.9% | 20.6µM* | ?
CCC(C)NC(=O)c1ccc2nc(CCc3ccccc3)oc2c1 (stereo not drawn) | · | · | ? | · | 23.1µM* | -13.8%
Cc1nc(N2CCN(C(=O)c3ccoc3)CC2)cc(C(F)(F)F)n1 | · | · | · | · | · | 10.4%
CCC(=O)Nc1sc(Cc2ccccc2)c(C)c1C(N)=O | -11.2% | -11.0 | 16.4µM* | 3.2% | ? | -23.9%
CCOc1ccc2c(c1)cc(C(=O)Nc1cccc(F)c1)n2C | · | · | · | · | · | -15.2%
NNC(=O)CNC(c1ccccc1)c1cc(Br)ccc1N (stereo not drawn) | -28.7% | -72.2* | 8.3% | ? | -13.4% | 175.0%
O=C(c1cscn1)N1CC[C@@H]2[C@@H](CCC(=O)N2CCc2ccccn2)C1 | · | · | · | · | · | 30.1%
CCc1ccc(-c2csc(/C(C#N)=C/Nc3ccccc3CC)n2)cc1 | · | · | · | · | · | -40.1%
CCOC(=O)c1cnc2c(OC)cccc2c1N1CCN(c2ccc(OC)cc2)CC1 | -0.7% | -19.4 | ? | 2.1% | 16.4µM* | 30.3%
CC(C)CCCCCCCCCCCCC(=O)NCC(=O)NC1C(C)OC(Nc2ncnc3nc[nH]c23)C(O)C1O (stereo not drawn) | 1.84µM* | -93.0* | 0.0206µM* | 0.116µM* | 0.0326µM* | -17.9%
COc1ccc([C@H]2C[C@@H](O)[C@@H](O)[C@@H]2NCc2cn(C)c3ccccc23)cc1 | · | · | · | · | · | 39.8µM*
Cc1cc(Nc2ccccc2)nc(NCc2ccccc2)n1 | ? | -88.2* | 8.2µM* | 23.1µM* | 4.11µM* | ?
Cc1ccccc1OCC(=O)N(Cc1nnc(-c2ccc(Cl)cc2)o1)C(C)C | -5.9% | -14.2 | ? | -15.6% | 14.6µM* | 2.5%
Clc1ccc(CSc2cc(-c3ccccc3)c3ccccc3n2)cc1 | · | · | · | · | · | -6.2%
O=C(CCc1nc2ccccc2c(=O)[nH]1)N1CCN(c2ccccc2Cl)CC1 | 6.2% | -4.1 | 20.6µM* | -0.5% | 16.4µM* | 208.9%
Fc1cccc2sc(Nc3nnc(-c4ccco4)o3)nc12 | -23.7% | 30.5 | ? | -29.9% | 23.1µM* | -2.3%
Cc1cccc(CNC(=O)c2oc3c(c2C)-c2nn(Cc4ccccc4Cl)cc2CC3)c1 | · | · | ? | · | 20.6µM* | -10.0%
Cc1ccc(C)c(Cn2c3ccccc3c3cnn(CC(=O)NCCC4=CCCCC4)c(=O)c32)c1 | · | · | -4.7% | · | -10.2% | 1.3%
O=C(NC1(Cc2ccccc2)CCN(CCc2cccs2)C1=O)c1ccccc1 (stereo not drawn) | -9.1% | -13.4 | 25.9µM* | 2.9% | ? | 13.5%
O=C(Cn1nc2c(cc1=O)CCCC2)N1CCN(c2ccc(Cl)cc2)CC1 | · | · | · | · | · | 14.8%
CN(CC1(C)CCOCC1)C(=O)c1ccnn1C | · | · | · | · | · | -7.7%
O=C(O)CCCNS(=O)(=O)c1ccc(C(=O)O)cc1 | · | · | · | · | · | -28.8%
